Laboratory results: the supplement of paper PMC8728848
About 410 targets per protein were measured; listed, in parts, are those with the strongest signals and a random draw of the rest.

What was measured:
Assay in all cases: glycan array binding signal (z-score within array); higher = stronger binding
Settings in all cases: glycan notation: IUPAC condensed, linker removed
[1] = molecular target: Fuc(a1-2)Gal(b1-3)GalNAc(b1-3)Gal
Method in brief: (§1)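 Columns mapping to the same glycan were averaged after glycan names were converted to IUPAC-condensed notation. The data come from 3228 arrays in the Consortium for Functional Glycomics database, limited to those with an available protein sequence. Binding is reported as a within-array Z-score averaged across arrays of one protein sequence and across linkers.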

[2] = molecular target: Fuc(a1-2)Gal(b1-3)GalNAc(b1-3)Gal(b1-4)Glc
Method in brief: as §1

[3] = molecular target: Fuc(a1-2)Gal(b1-4)[Fuc(a1-3)]GlcNAc
Method in brief: as §1

Fuc(a1-3)GlcNAc = molecular target: Fuc(a1-3)GlcNAc
Method in brief: as §1

[4] = molecular target: Gal(b1-3)GalNAc(b1-3)Gal(b1-4)GlcNAc
Method in brief: as §1

[5] = molecular target: Gal(b1-4)GlcNAc(b1-2)Man(a1-3)[Gal(b1-4)GlcNAc(b1-2)Man(a1-6)]Man(b1-4)GlcNAc(b1-4)GlcNAc
Method in brief: as §1

Gal3S6S(b1-4)GlcNAc = molecular target: Gal3S6S(b1-4)GlcNAc
Method in brief: as §1

[6] = molecular target: GlcNAc(b1-3)Gal(b1-3)GalNAc
Method in brief: as §1

GlcNAc(b1-3)Gal(b1-4)Glc = molecular target: GlcNAc(b1-3)Gal(b1-4)Glc
Method in brief: as §1

[7] = molecular target: GlcNAc(b1-3)Gal(b1-4)GlcNAc(b1-3)Gal(b1-4)GlcNAc
Method in brief: as §1

[8] = molecular target: GlcNAc(b1-3)[GlcNAc(b1-6)]GlcNAc
Method in brief: as §1

[9] = molecular target: GlcNAc(b1-4)Gal(b1-4)GlcNAc
Method in brief: as §1

[10] = molecular target: Man(a1-2)Man(a1-3)[Man(a1-3)[Man(a1-6)]Man(a1-6)]Man(b1-4)GlcNAc(b1-4)GlcNAc
Method in brief: as §1

Man(a1-3)[Man(a1-6)]Man = molecular target: Man(a1-3)[Man(a1-6)]Man
Method in brief: as §1

[11] = molecular target: Neu5Ac(a2-3)Gal(b1-4)GlcNAc(b1-3)Gal(b1-4)GlcNAc
Method in brief: as §1

[12] = molecular target: Neu5Ac(a2-3)Gal(b1-4)[Fuc(a1-3)]GlcNAc6S
Method in brief: as §1

Neu5Ac(a2-3)GalNAc = molecular target: Neu5Ac(a2-3)GalNAc
Method in brief: as §1

[13] = molecular target: Neu5Ac(a2-3)[GalNAc(b1-4)]Gal(b1-4)Glc
Method in brief: as §1

[14] = molecular target: Neu5Ac(a2-6)Gal(b1-4)GlcNAc(b1-2)Man(a1-3)[Neu5Ac(a2-6)Gal(b1-4)GlcNAc(b1-2)Man(a1-6)]Man(b1-4)GlcNAc(b1-4)GlcNAc
Method in brief: as §1

[15] = molecular target: Neu5Ac(a2-6)Gal(b1-4)GlcNAc6S
Method in brief: as §1

[16] = molecular target: Neu5Ac(a2-8)Neu5Ac(a2-3)Gal(b1-4)Glc
Method in brief: as §1

B1: X56-1 (Clostridium perfringens), P26831 (protein)
chain: MGSSHHHHHHSSGLVPRGSHMASDPNRIIATYISNRQDAPTGNPDNIFDNNASTELVYKNPNRIDVGTYVGVKYSNPITLNNVEFLMGANSNPNDTMQKAKIQYTVDGREWIDLEEGVEYTMPGAIKVENLDLKVRGVRLIATEARENTWLGVRDINVNKKEDSNSGVEF
[1]
  glycan array binding signal (z-score): 0.726
[2]
  glycan array binding signal (z-score): 0.136
[3]
  glycan array binding signal (z-score): 0.085
Fuc(a1-3)GlcNAc
  glycan array binding signal (z-score): -0.245
[4]
  glycan array binding signal (z-score): 0.197
[5]
  glycan array binding signal (z-score): 5.94
Gal3S6S(b1-4)GlcNAc
  glycan array binding signal (z-score): -0.196
[6]
  glycan array binding signal (z-score): 0.035
GlcNAc(b1-3)Gal(b1-4)Glc
  glycan array binding signal (z-score): -0.355
[7]
  glycan array binding signal (z-score): -0.172
[8]
  glycan array binding signal (z-score): -0.276
[9]
  glycan array binding signal (z-score): -0.371
[10]
  glycan array binding signal (z-score): -0.387
Man(a1-3)[Man(a1-6)]Man
  glycan array binding signal (z-score): -0.231
[11]
  glycan array binding signal (z-score): 9.11
[12]
  glycan array binding signal (z-score): 1.06
Neu5Ac(a2-3)GalNAc
  glycan array binding signal (z-score): -0.264
[13]
  glycan array binding signal (z-score): -0.338
[14]
  glycan array binding signal (z-score): -0.264
[15]
  glycan array binding signal (z-score): -0.039
[16]
  glycan array binding signal (z-score): 0.954
